Columns and labels:
Assay in all cases: DAPPL (digital affinity profiling via proximity ligation, sequencing); 10 mM Tris-HCl pH 7.5, 50 mM NaCl, 1 mM DTT, 4% glycerol, room temperature, 30 min; GST-TFs on glutathione beads, 16-mer random dsDNA library, 0.1% formaldehyde crosslink after washing; high values mean tight binding
FEV = molecular target: T1, FEV (Homo sapiens, UniProt Q99581 1-238); conditions: protein: recombinant; tags: N-terminal GST; dsDNA, one strand shown
T1 sequence: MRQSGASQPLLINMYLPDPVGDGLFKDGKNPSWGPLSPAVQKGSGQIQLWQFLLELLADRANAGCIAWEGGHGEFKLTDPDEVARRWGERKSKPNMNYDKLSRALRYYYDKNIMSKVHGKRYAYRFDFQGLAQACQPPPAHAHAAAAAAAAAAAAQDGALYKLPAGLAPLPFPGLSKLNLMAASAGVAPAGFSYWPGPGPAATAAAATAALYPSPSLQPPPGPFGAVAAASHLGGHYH
In short: (§1)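 Yeast served to express human transcription factors as GST fusions, which were then captured on glutathione beads and labelled with DNA barcodes. Pooled with a tag-only sample, they were incubated with 200 nmole of a 16-mer random double-stranded DNA library for 30 min at room temperature in Tris/NaCl/DTT/glycerol buffer, washed, crosslinked with 0.1% formaldehyde, ligated by proximity, amplified by PCR and sequenced. Dividing each hexamer's read frequency for a factor by its frequency for the tag-only sample gives the binding signal.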

ETV5 = ETV5 (Homo sapiens, UniProt P41161 1-510); conditions: protein: recombinant; tags: N-terminal GST; dsDNA, one strand shown
Sequence of ETV5 (P41161 whole entry): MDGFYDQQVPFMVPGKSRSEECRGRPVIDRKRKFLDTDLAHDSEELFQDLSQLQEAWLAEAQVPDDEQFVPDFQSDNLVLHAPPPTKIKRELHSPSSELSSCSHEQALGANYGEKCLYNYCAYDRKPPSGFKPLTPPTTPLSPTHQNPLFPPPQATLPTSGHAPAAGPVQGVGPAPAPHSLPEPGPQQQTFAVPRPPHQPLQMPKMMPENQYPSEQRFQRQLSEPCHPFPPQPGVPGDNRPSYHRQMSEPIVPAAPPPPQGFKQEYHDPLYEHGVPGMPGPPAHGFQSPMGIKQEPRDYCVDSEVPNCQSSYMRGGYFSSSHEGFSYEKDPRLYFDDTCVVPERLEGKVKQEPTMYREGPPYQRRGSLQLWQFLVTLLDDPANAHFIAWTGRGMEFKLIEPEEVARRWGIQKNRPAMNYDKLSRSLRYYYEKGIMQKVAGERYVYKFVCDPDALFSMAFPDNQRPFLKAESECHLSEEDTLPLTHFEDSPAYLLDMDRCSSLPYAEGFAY
In short: as §1

HSF1 = HSF1 (Homo sapiens, UniProt Q00613 1-529); conditions: protein: recombinant; tags: N-terminal GST; chain copies: 3; dsDNA, one strand shown
Sequence of HSF1 (Q00613 whole entry): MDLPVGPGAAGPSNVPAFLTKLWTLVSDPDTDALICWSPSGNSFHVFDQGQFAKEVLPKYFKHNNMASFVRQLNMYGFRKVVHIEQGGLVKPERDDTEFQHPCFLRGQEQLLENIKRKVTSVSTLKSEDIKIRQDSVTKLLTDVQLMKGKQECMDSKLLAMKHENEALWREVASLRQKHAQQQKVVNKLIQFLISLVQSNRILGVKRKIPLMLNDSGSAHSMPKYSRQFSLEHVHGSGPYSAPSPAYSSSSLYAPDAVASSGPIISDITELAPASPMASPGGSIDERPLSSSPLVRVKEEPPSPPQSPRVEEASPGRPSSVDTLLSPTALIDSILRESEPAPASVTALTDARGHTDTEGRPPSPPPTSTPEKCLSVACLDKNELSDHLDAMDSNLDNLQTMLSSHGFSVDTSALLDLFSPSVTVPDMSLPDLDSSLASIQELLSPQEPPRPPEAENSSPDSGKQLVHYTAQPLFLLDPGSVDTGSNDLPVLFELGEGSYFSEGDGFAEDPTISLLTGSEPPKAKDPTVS
In short: as §1

SPIC = molecular target: T2, SPIC (Homo sapiens, UniProt Q8N5J4 1-248); conditions: protein: recombinant; tags: N-terminal GST; dsDNA, one strand shown
T2 sequence: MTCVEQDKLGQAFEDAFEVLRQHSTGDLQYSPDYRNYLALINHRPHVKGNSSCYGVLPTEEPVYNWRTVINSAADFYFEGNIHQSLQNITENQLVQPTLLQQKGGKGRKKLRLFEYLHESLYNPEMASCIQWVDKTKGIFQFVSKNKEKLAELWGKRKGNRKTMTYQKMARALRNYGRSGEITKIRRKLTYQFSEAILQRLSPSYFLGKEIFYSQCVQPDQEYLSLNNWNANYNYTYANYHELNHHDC
In short: as §1

ELF4 = ELF4 (Homo sapiens, UniProt Q99607 1-663); conditions: protein: recombinant; tags: N-terminal GST; dsDNA, one strand shown
Sequence of ELF4 (Q99607 whole entry): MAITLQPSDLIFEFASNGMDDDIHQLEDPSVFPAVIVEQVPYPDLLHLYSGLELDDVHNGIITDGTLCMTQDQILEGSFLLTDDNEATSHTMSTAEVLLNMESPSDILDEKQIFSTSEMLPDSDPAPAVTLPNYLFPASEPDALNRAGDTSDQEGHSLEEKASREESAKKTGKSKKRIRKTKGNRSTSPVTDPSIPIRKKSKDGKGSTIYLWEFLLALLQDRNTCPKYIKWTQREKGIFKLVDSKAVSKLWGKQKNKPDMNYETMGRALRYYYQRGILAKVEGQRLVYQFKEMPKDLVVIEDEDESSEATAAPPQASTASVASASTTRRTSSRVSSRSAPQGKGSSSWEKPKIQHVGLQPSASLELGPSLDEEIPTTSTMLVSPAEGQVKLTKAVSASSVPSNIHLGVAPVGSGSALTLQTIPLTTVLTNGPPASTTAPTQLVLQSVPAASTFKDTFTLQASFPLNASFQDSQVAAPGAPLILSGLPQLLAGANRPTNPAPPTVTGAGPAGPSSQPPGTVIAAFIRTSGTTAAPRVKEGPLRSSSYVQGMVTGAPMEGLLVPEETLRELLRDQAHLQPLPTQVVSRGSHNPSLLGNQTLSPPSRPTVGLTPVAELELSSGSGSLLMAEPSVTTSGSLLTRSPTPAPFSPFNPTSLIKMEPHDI
In short: as §1

ELK4 = molecular target: T3, ELK4 (Homo sapiens, UniProt P28324-2 1-405); conditions: protein: recombinant; tags: N-terminal GST; dsDNA, one strand shown
T3 sequence: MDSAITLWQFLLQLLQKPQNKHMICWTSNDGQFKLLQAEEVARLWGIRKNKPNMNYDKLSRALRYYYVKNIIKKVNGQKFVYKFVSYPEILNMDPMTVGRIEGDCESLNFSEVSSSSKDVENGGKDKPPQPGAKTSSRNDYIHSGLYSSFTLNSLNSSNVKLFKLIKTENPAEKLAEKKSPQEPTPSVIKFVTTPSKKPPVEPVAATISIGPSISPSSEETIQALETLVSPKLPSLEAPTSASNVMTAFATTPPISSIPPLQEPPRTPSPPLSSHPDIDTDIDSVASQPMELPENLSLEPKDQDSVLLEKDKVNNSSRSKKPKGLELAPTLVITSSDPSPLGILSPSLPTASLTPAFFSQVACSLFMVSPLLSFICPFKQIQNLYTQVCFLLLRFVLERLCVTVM
In short: as §1

ETV2 = molecular target: T4, ETV2 (Homo sapiens, UniProt O00321 1-342); conditions: protein: recombinant; tags: N-terminal GST; dsDNA, one strand shown
T4 sequence: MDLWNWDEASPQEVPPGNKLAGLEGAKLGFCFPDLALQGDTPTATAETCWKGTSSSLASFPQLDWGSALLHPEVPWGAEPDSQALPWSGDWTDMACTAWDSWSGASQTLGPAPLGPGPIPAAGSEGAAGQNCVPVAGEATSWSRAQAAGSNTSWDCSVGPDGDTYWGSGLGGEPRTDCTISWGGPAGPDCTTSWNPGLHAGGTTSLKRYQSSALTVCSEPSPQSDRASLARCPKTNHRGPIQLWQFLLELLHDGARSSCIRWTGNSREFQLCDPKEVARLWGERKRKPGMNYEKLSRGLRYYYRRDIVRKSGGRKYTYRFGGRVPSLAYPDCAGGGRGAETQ
In short: as §1

ELF3 = molecular target: T5, ELF3 (Homo sapiens, UniProt P78545 1-371); conditions: protein: recombinant; tags: N-terminal GST; dsDNA, one strand shown
T5 sequence: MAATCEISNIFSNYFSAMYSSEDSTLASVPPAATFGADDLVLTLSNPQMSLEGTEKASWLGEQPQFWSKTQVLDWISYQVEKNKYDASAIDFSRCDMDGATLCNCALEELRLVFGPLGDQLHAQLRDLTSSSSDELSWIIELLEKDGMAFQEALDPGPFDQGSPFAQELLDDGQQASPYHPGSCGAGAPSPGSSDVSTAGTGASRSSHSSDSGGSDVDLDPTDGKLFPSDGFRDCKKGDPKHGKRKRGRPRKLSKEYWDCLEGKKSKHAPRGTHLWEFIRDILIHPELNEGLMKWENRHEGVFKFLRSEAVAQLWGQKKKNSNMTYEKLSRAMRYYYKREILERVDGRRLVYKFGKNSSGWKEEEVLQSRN
In short: as §1

ETV1 = ETV1 (Homo sapiens, UniProt P50549 1-477); conditions: protein: recombinant; tags: N-terminal GST; dsDNA, one strand shown
Sequence of ETV1 (P50549 whole entry): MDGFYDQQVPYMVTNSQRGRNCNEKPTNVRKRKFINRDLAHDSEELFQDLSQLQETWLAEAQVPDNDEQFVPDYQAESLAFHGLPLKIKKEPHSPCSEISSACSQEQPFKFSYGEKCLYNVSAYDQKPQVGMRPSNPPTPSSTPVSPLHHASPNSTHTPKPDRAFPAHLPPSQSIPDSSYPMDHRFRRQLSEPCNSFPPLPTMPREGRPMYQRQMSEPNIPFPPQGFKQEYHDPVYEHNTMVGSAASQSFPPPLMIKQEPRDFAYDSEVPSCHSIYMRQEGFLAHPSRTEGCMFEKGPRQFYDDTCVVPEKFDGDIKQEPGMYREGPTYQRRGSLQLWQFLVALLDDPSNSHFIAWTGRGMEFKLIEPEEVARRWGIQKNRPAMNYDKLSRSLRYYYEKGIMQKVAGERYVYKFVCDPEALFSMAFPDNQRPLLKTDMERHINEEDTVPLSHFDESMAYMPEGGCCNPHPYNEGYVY
In short: as §1

ERF = molecular target: T6, ERF (Homo sapiens, UniProt P50548 1-548); conditions: protein: recombinant; tags: N-terminal GST; dsDNA, one strand shown
T6 sequence: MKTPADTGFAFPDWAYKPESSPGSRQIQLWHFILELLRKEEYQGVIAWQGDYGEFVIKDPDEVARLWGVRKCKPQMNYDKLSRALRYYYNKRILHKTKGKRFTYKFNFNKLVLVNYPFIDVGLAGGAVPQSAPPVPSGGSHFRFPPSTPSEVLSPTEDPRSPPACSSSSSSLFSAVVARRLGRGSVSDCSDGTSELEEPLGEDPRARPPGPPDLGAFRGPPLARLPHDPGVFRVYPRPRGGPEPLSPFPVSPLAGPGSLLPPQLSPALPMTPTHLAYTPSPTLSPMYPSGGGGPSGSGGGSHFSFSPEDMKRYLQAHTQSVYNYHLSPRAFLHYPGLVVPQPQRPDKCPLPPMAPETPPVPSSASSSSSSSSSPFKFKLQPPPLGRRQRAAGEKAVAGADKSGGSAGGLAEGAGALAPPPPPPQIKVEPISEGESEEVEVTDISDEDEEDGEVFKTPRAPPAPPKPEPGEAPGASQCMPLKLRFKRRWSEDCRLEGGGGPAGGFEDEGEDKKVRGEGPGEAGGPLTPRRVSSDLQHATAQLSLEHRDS
In short: as §1

ETV3L = molecular target: T7, ETV3L (Homo sapiens, UniProt Q6ZN32 1-361); conditions: protein: recombinant; tags: N-terminal GST; dsDNA, one strand shown
T7 sequence: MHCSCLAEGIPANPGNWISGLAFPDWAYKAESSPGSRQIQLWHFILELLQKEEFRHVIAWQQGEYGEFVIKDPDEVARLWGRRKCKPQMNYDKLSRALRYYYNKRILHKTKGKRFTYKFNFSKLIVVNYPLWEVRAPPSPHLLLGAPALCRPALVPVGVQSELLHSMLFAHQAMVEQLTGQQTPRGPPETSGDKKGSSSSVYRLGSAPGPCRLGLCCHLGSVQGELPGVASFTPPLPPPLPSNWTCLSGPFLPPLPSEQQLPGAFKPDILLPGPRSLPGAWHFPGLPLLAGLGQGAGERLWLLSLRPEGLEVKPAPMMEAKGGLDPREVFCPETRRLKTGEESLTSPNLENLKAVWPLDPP
In short: as §1

ETS2 = molecular target: T8, ETS2 (Homo sapiens, UniProt P15036 1-469); conditions: protein: recombinant; tags: N-terminal GST; dsDNA, one strand shown
T8 sequence: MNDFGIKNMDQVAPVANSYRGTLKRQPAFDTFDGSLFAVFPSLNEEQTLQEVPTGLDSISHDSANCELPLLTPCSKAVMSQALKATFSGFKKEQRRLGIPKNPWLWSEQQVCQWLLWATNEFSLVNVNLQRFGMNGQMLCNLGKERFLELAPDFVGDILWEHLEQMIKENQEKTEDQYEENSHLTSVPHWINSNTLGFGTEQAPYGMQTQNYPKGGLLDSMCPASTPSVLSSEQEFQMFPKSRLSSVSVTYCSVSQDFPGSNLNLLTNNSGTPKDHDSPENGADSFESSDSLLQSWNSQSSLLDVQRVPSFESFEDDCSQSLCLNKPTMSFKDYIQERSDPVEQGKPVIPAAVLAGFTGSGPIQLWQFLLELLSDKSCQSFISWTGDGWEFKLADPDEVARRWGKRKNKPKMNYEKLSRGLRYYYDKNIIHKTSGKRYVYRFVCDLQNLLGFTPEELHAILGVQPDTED
In short: as §1

SPDEF = molecular target: T9, SPDEF (Homo sapiens, UniProt O95238 1-335); conditions: protein: recombinant; tags: N-terminal GST; dsDNA, one strand shown
T9 sequence: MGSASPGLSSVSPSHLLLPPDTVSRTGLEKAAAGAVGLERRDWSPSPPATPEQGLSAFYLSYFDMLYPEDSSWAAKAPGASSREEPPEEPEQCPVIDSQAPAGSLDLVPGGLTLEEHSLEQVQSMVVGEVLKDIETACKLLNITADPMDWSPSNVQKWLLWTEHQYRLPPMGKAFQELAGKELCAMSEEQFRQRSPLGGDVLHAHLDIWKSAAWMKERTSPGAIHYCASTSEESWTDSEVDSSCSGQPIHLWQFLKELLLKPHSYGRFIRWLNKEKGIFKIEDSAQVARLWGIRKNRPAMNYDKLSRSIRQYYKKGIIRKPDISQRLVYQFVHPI
In short: as §1

ETV7 = molecular target: T10, ETV7 (Homo sapiens, UniProt Q9Y603 1-341); conditions: protein: recombinant; tags: N-terminal GST; dsDNA, one strand shown
T10 sequence: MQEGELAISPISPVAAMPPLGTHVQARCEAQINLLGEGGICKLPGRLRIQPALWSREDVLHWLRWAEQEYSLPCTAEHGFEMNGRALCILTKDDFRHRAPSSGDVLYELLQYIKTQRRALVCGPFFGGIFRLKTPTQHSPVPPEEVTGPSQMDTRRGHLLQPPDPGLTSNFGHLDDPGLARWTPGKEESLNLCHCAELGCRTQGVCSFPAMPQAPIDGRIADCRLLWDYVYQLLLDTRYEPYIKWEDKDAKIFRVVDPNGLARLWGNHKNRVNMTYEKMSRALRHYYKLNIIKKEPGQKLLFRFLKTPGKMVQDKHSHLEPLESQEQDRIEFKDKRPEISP
In short: as §1

ELF5 = molecular target: T11, ELF5 (Homo sapiens, UniProt Q9UKW6-2 1-255); conditions: protein: recombinant; tags: N-terminal GST; dsDNA, one strand shown
T11 sequence: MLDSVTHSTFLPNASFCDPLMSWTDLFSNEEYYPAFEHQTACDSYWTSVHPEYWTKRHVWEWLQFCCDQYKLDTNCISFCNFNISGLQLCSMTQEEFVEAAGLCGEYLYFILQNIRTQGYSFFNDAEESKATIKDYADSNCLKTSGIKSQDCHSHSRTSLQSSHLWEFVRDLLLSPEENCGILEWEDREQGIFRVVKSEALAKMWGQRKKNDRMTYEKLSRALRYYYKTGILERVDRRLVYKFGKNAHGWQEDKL
In short: as §1

ETV3 = molecular target: T12, ETV3 (Homo sapiens, UniProt P41162-2 1-143); conditions: protein: recombinant; tags: N-terminal GST; dsDNA, one strand shown
T12 sequence: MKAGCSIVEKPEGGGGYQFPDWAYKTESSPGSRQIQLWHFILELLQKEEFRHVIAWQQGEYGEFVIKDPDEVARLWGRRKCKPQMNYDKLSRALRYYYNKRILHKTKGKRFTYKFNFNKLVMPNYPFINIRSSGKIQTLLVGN
In short: as §1

ETV6 = ETV6 (Homo sapiens, UniProt P41212 1-452); conditions: protein: recombinant; tags: N-terminal GST; dsDNA, one strand shown
Sequence of ETV6 (P41212 whole entry): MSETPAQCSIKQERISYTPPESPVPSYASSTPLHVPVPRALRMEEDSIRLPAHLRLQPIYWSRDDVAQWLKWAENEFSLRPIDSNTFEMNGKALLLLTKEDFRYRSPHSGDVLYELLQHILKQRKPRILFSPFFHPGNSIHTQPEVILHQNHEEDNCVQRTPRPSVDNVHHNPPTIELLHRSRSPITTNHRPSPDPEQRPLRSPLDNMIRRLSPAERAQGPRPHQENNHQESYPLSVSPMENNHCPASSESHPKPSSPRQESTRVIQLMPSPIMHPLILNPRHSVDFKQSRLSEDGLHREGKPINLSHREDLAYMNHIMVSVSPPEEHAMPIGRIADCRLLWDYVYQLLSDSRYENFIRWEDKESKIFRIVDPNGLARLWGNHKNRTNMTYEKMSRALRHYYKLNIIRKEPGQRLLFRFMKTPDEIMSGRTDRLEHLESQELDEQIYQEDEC
In short: as §1

## CAATTG
FEV
  binding signal: 1.18 fold enrichment (6-mer frequency, TF over GST control)
ETV5
  binding signal: 1.2 fold enrichment (6-mer frequency, TF over GST control)
HSF1
  binding signal: 1.04 fold enrichment (6-mer frequency, TF over GST control)
SPIC
  binding signal: 1.28 fold enrichment (6-mer frequency, TF over GST control)
ELF4
  binding signal: 1.27 fold enrichment (6-mer frequency, TF over GST control)
ELK4
  binding signal: 1.04 fold enrichment (6-mer frequency, TF over GST control)
ETV2
  binding signal: 1.16 fold enrichment (6-mer frequency, TF over GST control)
ELF3
  binding signal: 1.32 fold enrichment (6-mer frequency, TF over GST control)
ETV1
  binding signal: 1.17 fold enrichment (6-mer frequency, TF over GST control)
ERF
  binding signal: 1.29 fold enrichment (6-mer frequency, TF over GST control)
ETV3L
  binding signal: 1.2 fold enrichment (6-mer frequency, TF over GST control)
ETS2
  binding signal: 1.26 fold enrichment (6-mer frequency, TF over GST control)
SPDEF
  binding signal: 1.12 fold enrichment (6-mer frequency, TF over GST control)
ETV7
  binding signal: 1.32 fold enrichment (6-mer frequency, TF over GST control)
ELF5
  binding signal: 1.21 fold enrichment (6-mer frequency, TF over GST control)
ETV3
  binding signal: 1.2 fold enrichment (6-mer frequency, TF over GST control)
ETV6
  binding signal: 1.23 fold enrichment (6-mer frequency, TF over GST control)

## GCAAAA
FEV
  binding signal: 1.08 fold enrichment (6-mer frequency, TF over GST control)
ETV5
  binding signal: 1.07 fold enrichment (6-mer frequency, TF over GST control)
HSF1
  binding signal: 1.01 fold enrichment (6-mer frequency, TF over GST control)
SPIC
  binding signal: 1.06 fold enrichment (6-mer frequency, TF over GST control)
ELF4
  binding signal: 1.13 fold enrichment (6-mer frequency, TF over GST control)
ELK4
  binding signal: 1.16 fold enrichment (6-mer frequency, TF over GST control)
ETV2
  binding signal: 1.14 fold enrichment (6-mer frequency, TF over GST control)
ELF3
  binding signal: 1.2 fold enrichment (6-mer frequency, TF over GST control)
ETV1
  binding signal: 1.14 fold enrichment (6-mer frequency, TF over GST control)
ERF
  binding signal: 1.14 fold enrichment (6-mer frequency, TF over GST control)
ETV3L
  binding signal: 1.06 fold enrichment (6-mer frequency, TF over GST control)
ETS2
  binding signal: 1.18 fold enrichment (6-mer frequency, TF over GST control)
SPDEF
  binding signal: 1 fold enrichment (6-mer frequency, TF over GST control)
ETV7
  binding signal: 1.09 fold enrichment (6-mer frequency, TF over GST control)
ELF5
  binding signal: 1.06 fold enrichment (6-mer frequency, TF over GST control)
ETV3
  binding signal: 1.07 fold enrichment (6-mer frequency, TF over GST control)
ETV6
  binding signal: 1.04 fold enrichment (6-mer frequency, TF over GST control)
